The whole screen tested about 360,000 compounds, of which about 2,300 (0.64%) were called active. Shown is part of a subset that was picked to be rich in actives. A number with no mark means an inactive call. Rule as the data show it: active = inhibition mostly above about 40% (no sharp cut-off); inactive = mostly below about 27%.

This test deals with Sentrin-specific protease 8 (Homo sapiens) (UniProt Q96LD8). Kind of test: human SENP8 protease inhibitors, primary screen, biochemical, fluorescence, Nedd8 protein substrate, uHTS (AID 602440). Particulars: recombinant SENP8, Nedd8 substrate fluorescence; at 20 µM; active compounds read high.
Sequence of Sentrin-specific protease 8 (Homo sapiens) (Q96LD8 whole entry, looked up): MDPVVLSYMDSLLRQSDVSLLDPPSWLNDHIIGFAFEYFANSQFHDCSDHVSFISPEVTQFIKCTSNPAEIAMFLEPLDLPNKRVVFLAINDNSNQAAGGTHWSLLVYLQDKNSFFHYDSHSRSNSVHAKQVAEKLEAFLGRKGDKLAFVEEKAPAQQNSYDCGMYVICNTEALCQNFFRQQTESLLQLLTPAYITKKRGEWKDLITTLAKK
A word on the inhibition: it is the drop in the measured response relative to a control, in per cent. With `O=C(CN(C(=O)c1nsc(Cl)c1Cl)c1cccc(F)c1)NC1CCCC1`, the inhibition is 4.4%.

As for `CCOC(=O)c1sc2nc(C)nc(Nc3ccc(OC)c(OC)c3)c2c1C`, the inhibition is -82.2%.

For the compound `COc1cccc2c1C(=O)c1c(O)c3c(c(O)c1C2=O)CC(O)(C(C)=NNC(=O)c1ccc(Cl)c(Cl)c1)CC3OC1CC(N)C(O)C(C)O1` (stereo unspecified), the inhibition is 46.6% (active).

For `Cc1cc(C)cc(NC(=O)NC2CCCCCCC2)c1`, the inhibition is 1.8%.

Take `OCC1(Cc2ccccc2)CCN(Cc2cc3ccccc3o2)CC1`: the inhibition is 3.7%.

Turning to `Cn1c2ccc(F)cc2c2nnc(NN)nc21`, the inhibition is 49.2% (active).

Regarding `Cc1ccc(-n2nc3c(=O)n(C(C)C(=O)NCc4ccc5c(c4)OCO5)nc(C)c3c2C)cc1` (stereo unspecified), the inhibition is 3.2%.

Consider `COC(=O)C1=C(C)NC(=S)NC1c1ccc(OCC(=O)N2CC(C)OC(C)C2)c(OC)c1` (stereo unspecified), for which the inhibition is 3.3%.

Turning to `CC(C)CCNC(=O)C1CCC(CNc2c(N3CCC(C)CC3)c(=O)c2=O)CC1` (stereo unspecified), the inhibition is 42.8% (active).

In the case of `CN1C(=O)/C(=C/C=C2\SCCN2C)OC1=S`, the inhibition is 43.8% (active).

`Cc1cc([N+](=O)[O-])c(NC2CCCCC2)c([N+](=O)[O-])c1`: the inhibition is 45.6% (active).

`Cc1ccc(Nc2nc(CSc3nnc(-c4ccncc4)n3-c3ccccc3C)cs2)cc1`: the inhibition was 11.2%.

`COc1ccc(CCNC(=O)CN(c2ccccc2)S(C)(=O)=O)cc1`: the inhibition was 13.5%.

As for `O=C(COC(=O)c1ccc([N+](=O)[O-])o1)NC12CC3CC(CC(C3)C1)C2`, the inhibition is 35.1% (active).

Take `CC1(C)C2CCC1(C)C(OC(=O)CCn1ccnc1)C2` (stereo unspecified): the inhibition is 22.1%.

With `O=C(OCC(=O)N1CCN(c2ccccc2)CC1)c1ccc([N+](=O)[O-])s1`, the inhibition was 42.9% (active).

As to `COCCNC(=O)NC(=O)COC(=O)C1(c2ccc(Cl)cc2)CC1`, the inhibition is 6.8%.

For `CN(C(=O)CN1C(=O)/C(=C/c2ccc(Cl)cc2)SC1=S)C1CCS(=O)(=O)C1` (stereo unspecified), the inhibition was 23.9%.

On to `CCc1[nH]nc(C(=O)N2CCCC(CO)(Cc3ccc(F)cc3F)C2)c1C` (stereo unspecified), for which the inhibition was 3.5%.

Consider `O=C1CC(Cc2ccc(Cl)cc2)C(=O)N1c1cc(Cl)ccn1` (stereo unspecified), for which the inhibition was 9.6%.

In the case of `COc1cccc(Nc2nnc(SCC(=O)N3CC(=O)Nc4ccccc43)s2)c1`, the inhibition was -6.6%.

For `O=C(CNCc1ccc(Cl)cc1)Nc1cccc(C(=O)O)c1`, the inhibition is 23%.

In the case of `COc1ccc(C(=O)N2CCC(C(=O)Nc3cccc(C)c3)CC2)cc1OC`, the inhibition is 9.3%.

With `COc1ccc(-c2[nH]ncc2CN(C)Cc2cc(C)[nH]n2)c(F)c1`, the inhibition is 8.6%.

Consider `C/C=N/NC(=O)CCCC(=O)N/N=C/C`, for which the inhibition was 6.6%.

On to `Cc1cc(C)nc(SCc2nnc(SCC(=O)OC3CCCCC3)o2)n1`, for which the inhibition was 6.5%.

Take `Cc1cc2c(cc1C)N(C(=O)CN1C(=O)c3ccccc3C1=O)C(C)(C)c1ssc(=S)c1-2`: the inhibition was 41.6% (active).

For `O=C(O)c1cc(S(=O)(=O)Nc2ccc3cn[nH]c3c2)ccc1Br`, the inhibition is -90.8%.

For the compound `N#CC1(C#N)C(C(=O)C23CC4CC(CC(C4)C2)C3)C12CCOCC2` (stereo unspecified), the inhibition was 2.5%.

For the compound `Cc1ccc(N(Cc2ccccc2O)C(=O)c2ccccc2F)cc1`, the inhibition was 43.7% (active).

For `Cn1nc(C(F)(F)F)cc1-c1ccc(/C=C(\C#N)C(=O)c2cccc(C(F)(F)F)c2)s1`, the inhibition was -159%.

In the case of `Cc1ccc(S(=O)(=O)N/N=C(\c2ccccc2)C2CC2)cc1`, the inhibition was 3.3%.

Regarding `COc1c(F)c(F)c(C(=O)O)c(Nc2ccccc2C)c1F`, the inhibition was 4.1%.

On to `CCOC(=O)c1ccc(N2C(=O)CC(N3CC(C)OC(C)C3)C2=O)cc1` (stereo unspecified), for which the inhibition was 14%.

For `Oc1cccc(C2c3[nH]c4ccccc4c3CCN2Cc2cnn(-c3ccccc3)c2)c1` (stereo unspecified), the inhibition is -56.9%.

Regarding `CCC1CCCCN1C(=O)Nc1cccc(NC(=O)N2CCCCC2CC)c1` (stereo unspecified), the inhibition was 13%.

For `O=C1NNC(c2ccccc2)=N/C1=C\c1ccc(Cl)cc1`, the inhibition is 64% (active).

In the case of `CN(CC(=O)Nc1ccccc1Cl)C(=O)c1ccccc1SCC(=O)N1CCCC1`, the inhibition is 3.2%.

Take `CN(C)S(=O)(=O)c1cc(C(=O)Nc2ccn(C)n2)c(Cl)cc1Cl`: the inhibition is 19.3%.

For the compound `COc1ccccc1C1SCCN1C(=O)c1ccc([N+](=O)[O-])cc1` (stereo unspecified), the inhibition is 8.4%.

In the case of `COc1ccc(C(=O)NN2C(=O)C3C(c4ccccc4)C=CC(c4ccccc4)C3C2=O)cc1` (stereo unspecified), the inhibition is 7%.

Take `O=S(=O)(Nc1ccc(-n2cnnn2)cc1)c1ccc(Cl)cc1`: the inhibition is 5.5%.

On to `O=C(O)CC1S/C(=N\N=C/c2ccccc2O)N(c2ccc(O)cc2)C1=O` (stereo unspecified), for which the inhibition was -14.4%.

For `Cc1cc(C)c(/C=C2\C(=O)Nc3ccccc32)[nH]1`, the inhibition is 59.5% (active).

With `CC1(C)CC(=O)C(N=Nc2c(F)cccc2F)=C(O)C1`, the inhibition is 24.6%.

Regarding `CC(=O)NC(Cc1ccc(F)cc1)C(=O)O` (stereo unspecified), the inhibition was 2%.

Take `O=C(CSc1nnnn1C1CCCC1)Nc1ccc2c(c1)OCCO2`: the inhibition was 7%.

Take `COc1ccc(S(=O)(=O)N/N=C\c2ccc(OC)c(COc3ccc(C)cc3[N+](=O)[O-])c2)cc1`: the inhibition is 10.6%.

Take `Oc1ccc(N=Cc2sc3ccccc3c2Cl)cc1`: the inhibition was 87.5% (active).

Consider `CC(=O)NC(CC(=O)Nc1nccs1)c1ccccc1` (stereo unspecified), for which the inhibition was 20.4%.

Regarding `Cc1ccc(C(=O)OC2CCCN(C)C2)cc1` (stereo unspecified), the inhibition is 8.1%.

In the case of `Cc1nn(Cc2ccc(Cl)cc2)c(Cl)c1/C=N/NC(=O)CNc1ccccc1F`, the inhibition was 7.1%.

For `Cc1cc(C)cc(OCC(=O)Nc2ccc(N3CCOCC3)cc2N2CCOCC2)c1`, the inhibition was 17.3%.

Take `CCOC(=O)c1c(C)[nH]c2c1-c1ccccc1C(=O)C2=O`: the inhibition was 121% (active).

Regarding `CCOc1cc(NC(=O)c2ccccc2C(=O)O)c(OCC)cc1NC(=O)c1ccccc1F`, the inhibition was 50.6% (active).

As to `COc1cccc(CCNC(=O)COc2cccc3c2OC(C)(C)C3)c1`, the inhibition is 20.6%.

For `CCOc1ccc(C(=O)CCN2CCOCC2)cc1`, the inhibition is 5.4%.

Turning to `Cc1ccc2c(Cl)c(C(=O)Nc3nn[nH]n3)sc2c1`, the inhibition was -0.2%.

In the case of `COc1ccc(NC(=O)CSc2nncc(=O)n2N)cc1OC`, the inhibition is 8%.

As to `COc1ccc2[nH]c(=O)c(CN(Cc3cccnc3)S(=O)(=O)c3ccccc3F)cc2c1`, the inhibition was -316%.

Turning to `CCCCNS(=O)(=O)CCNCc1ccccc1OC`, the inhibition was 5.2%.

Turning to `O=C1[C@@H](c2ccccc2)[C@@H](c2ccccc2)N1c1cccnc1`, the inhibition was -26.4%.

`COc1ccc(OC)c(C(O)c2nc3ccccc3n2C)c1` (stereo unspecified): the inhibition is 15.4%.

Regarding `CCOc1ccc(S(=O)(=O)N2CCN=C2Cc2ccccc2)cc1C`, the inhibition was 23.3%.

Turning to `COc1ccc(NC(=O)N2CCCC(c3nc(-c4ccc(F)cc4)no3)C2)cc1` (stereo unspecified), the inhibition is 9.6%.

Take `Cc1cccc(N(Cc2ccccc2)C(=O)c2ccccc2F)c1`: the inhibition is 10.3%.

With `CN(c1ccc(C(=O)N2CCc3ccccc3C2)cc1)S(C)(=O)=O`, the inhibition was 43.9% (active).

With `COc1cc(C(=O)NC2CCN(Cc3ccccc3)CC2)cc(Cl)c1OC(C)C`, the inhibition is 3.3%.

As to `Nc1c(C(=O)c2cccs2)sc2nsc(SCCN3CCCCC3)c12`, the inhibition is 16.8%.

In the case of `CN1CCN(/N=C2/C(=O)Nc3ccc([N+](=O)[O-])cc32)CC1`, the inhibition is 23.5%.

Consider `O=C(NCCN1CCOCC1)C1CCN(S(=O)(=O)c2ccccc2)CC1`, for which the inhibition is 18%.

`O=[N+]([O-])c1ccc(C=Nc2ccc(Cl)cc2Cl)s1`: the inhibition is 69% (active).

Regarding `O=C(Cn1cc(-c2nnnn2-c2ccc(Cl)cc2)c(=O)c2ccccc21)c1ccccc1`, the inhibition is 26.2%.

For `CCN1N=C(c2ccccc2)CCC1=O`, the inhibition is 8.8%.

With `Cc1ccc(C(=O)N/N=C\c2cc(Br)c(Br)o2)cn1`, the inhibition was 58.6% (active).

For `Cc1ccc(N(C(=O)CC2NC(=O)NC2=O)C2(C(=O)NC3CCCC3)CCCCC2)cc1` (stereo unspecified), the inhibition is 21.4%.

In the case of `COc1ccc(C(=O)NC(=S)N2CCCCC2c2cccnc2)cc1OC` (stereo unspecified), the inhibition was 8.4%.

Regarding `CCCCn1c(N)c(N(CC(C)C)C(=O)c2ccc(-n3c(C)ccc3C)cc2)c(=O)[nH]c1=O`, the inhibition was 1.8%.

Regarding `COc1cccc(NC(=O)CN(C)CC(=O)c2c(N)n(Cc3ccccc3)c(=O)n(C)c2=O)c1`, the inhibition is 0.5%.

In the case of `COc1ccc(C(=O)NC(=S)N2CCNC(=O)C2CC(=O)OC(C)C)cc1` (stereo unspecified), the inhibition was -6.1%.

In the case of `O=C(NCCCc1ccccc1)C1CCC(CNc2c(N3CCCCC3)c(=O)c2=O)CC1` (stereo unspecified), the inhibition was 23.4%.

In the case of `CCN(CC)C(=O)CCC(=O)Nc1ccc(C(=O)OC)cc1`, the inhibition is 51.9% (active).

With `COCC1CCCN(Cc2cn[nH]c2-c2cc3ccccc3o2)C1` (stereo unspecified), the inhibition is 9.9%.

On to `O=C(c1ccccc1)c1ccc(OC(=O)N2CCCC2)cc1`, for which the inhibition is 22.4%.

Turning to `CCN=C1SC(CC(=O)Nc2ccc(C)cc2)C(=O)N1CC` (stereo unspecified), the inhibition is 40.5% (active).

For the compound `CC(OC(=O)Cc1ccc(F)cc1)C(=O)N1CCc2ccccc21` (stereo unspecified), the inhibition was -2.8%.

Take `COC(=O)[C@]12CCCCC=C1N(CCC1=CCCCC1)C(=O)[C@H](CC(=O)NCC1CCCCC1)C2`: the inhibition was 10.5%.

Turning to `CC1CCCC(NC(=O)c2cccc(N3CCCC3=O)c2)C1C` (stereo unspecified), the inhibition was -12.1%.

As to `O=C1NC(=O)C2C1C(c1ccc([N+](=O)[O-])cc1)=NN2Cc1ccccc1` (stereo unspecified), the inhibition was -27.9%.

As to `CC(=O)NC(CC(=O)O)c1ccc(F)cc1` (stereo unspecified), the inhibition was -2%.

`CCOC(=O)C/C(C)=N\Nc1ccc([N+](=O)[O-])cc1[N+](=O)[O-]`: the inhibition is 23.3%.
